# Experimental data published in PMC11006913.
# Where a chain is given by its changes, count along the chain named.
# Key:
# Experiment in all cases: PBM; 200 nM protein, PBS
# Details in all cases: dsDNA, one strand shown
# PAX4 [1] = target: T1, PAX4 (Homo sapiens, UniProt O43316 9-242, R200K)
# T1 sequence: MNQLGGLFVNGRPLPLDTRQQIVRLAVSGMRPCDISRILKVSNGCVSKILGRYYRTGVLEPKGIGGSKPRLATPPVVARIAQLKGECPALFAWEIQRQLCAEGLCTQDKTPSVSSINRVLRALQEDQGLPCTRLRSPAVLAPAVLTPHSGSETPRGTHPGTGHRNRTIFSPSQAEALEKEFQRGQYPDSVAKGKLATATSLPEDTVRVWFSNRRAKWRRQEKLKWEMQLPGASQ
# PAX4 [2] = target: T2, PAX4 (Homo sapiens, UniProt O43316 9-242)
# T2 sequence: T1 sequence with K192R
# HOXD13 [3] = target: HOXD13 (Homo sapiens, UniProt P35453 263-343, T313R)
# Chain of HOXD13 (Homo sapiens, UniProt P35453 263-343, T313R) (P35453 263-343 T313R): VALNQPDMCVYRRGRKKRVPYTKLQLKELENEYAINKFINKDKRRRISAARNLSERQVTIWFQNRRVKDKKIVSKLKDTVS
# PAX4 [4] = target: T3, PAX4 (Homo sapiens, UniProt O43316 9-242, R200Q)
# T3 sequence: T1 sequence with K192Q
# HOXD13 [5] = target: HOXD13 (Homo sapiens, UniProt P35453 263-343)
# Chain of HOXD13 (Homo sapiens, UniProt P35453 263-343) (P35453 263-343): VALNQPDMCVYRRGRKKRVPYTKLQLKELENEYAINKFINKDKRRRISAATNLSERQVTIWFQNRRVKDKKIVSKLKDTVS
# PAX4 [6] = target: T4, PAX4 (Homo sapiens, UniProt O43316 9-242, F177V)
# T4 sequence: T1 sequence with F169V, K192R
# PAX4 [7] = target: T5, PAX4 (Homo sapiens, UniProt O43316 9-242, F177Y)
# T5 sequence: T1 sequence with F169Y, K192R
# HOXD13 [8] = target: HOXD13 (Homo sapiens, UniProt P35453 263-343, T313A)
# Chain of HOXD13 (Homo sapiens, UniProt P35453 263-343, T313A) (P35453 263-343 T313A): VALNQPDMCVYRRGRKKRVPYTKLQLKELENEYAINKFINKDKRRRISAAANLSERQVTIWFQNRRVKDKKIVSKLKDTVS
# PAX4 [9] = target: T6, PAX4 (Homo sapiens, UniProt O43316 9-242, R227W)
# T6 sequence: T1 sequence with K192R, R219W
# NKX2-6 [10] = target: T7, NKX2-6 (Homo sapiens, UniProt A6NCS4 118-204)
# T7 sequence: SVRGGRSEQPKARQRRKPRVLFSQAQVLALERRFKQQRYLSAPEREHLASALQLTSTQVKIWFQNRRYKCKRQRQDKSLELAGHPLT
# NKX2-6 [11] = target: T8, NKX2-6 (Homo sapiens, UniProt A6NCS4 118-204, F151L)
# T8 sequence: T7 sequence with F34L
# HOXB9 [12] = target: HOXB9 (Homo sapiens, UniProt P17482 171-250)
# Chain of HOXB9 (Homo sapiens, UniProt P17482 171-250) (P17482 171-250): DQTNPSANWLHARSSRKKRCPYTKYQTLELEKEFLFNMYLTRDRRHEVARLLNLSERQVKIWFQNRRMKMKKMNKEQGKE
# ALX3 [13] = target: ALX3 (Homo sapiens, UniProt O95076 139-225, N203Q)
# Chain of ALX3 (Homo sapiens, UniProt O95076 139-225, N203Q) (O95076 139-225 N203Q): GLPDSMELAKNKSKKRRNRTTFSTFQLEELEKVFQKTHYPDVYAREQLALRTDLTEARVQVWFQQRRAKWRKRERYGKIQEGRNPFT
# ALX3 [14] = target: ALX3 (Homo sapiens, UniProt O95076 139-225)
# Chain of ALX3 (Homo sapiens, UniProt O95076 139-225) (O95076 139-225): as the sequence (O95076 139-225 N203Q) above, with Q65N counted along it
# ALX3 [15] = target: ALX3 (Homo sapiens, UniProt O95076 139-225, L168Q)
# Chain of ALX3 (Homo sapiens, UniProt O95076 139-225, L168Q) (O95076 139-225 L168Q): as the sequence (O95076 139-225 N203Q) above, with L30Q, Q65N counted along it
# HOXB9 [16] = target: HOXB9 (Homo sapiens, UniProt P17482 171-250, R186Q)
# Chain of HOXB9 (Homo sapiens, UniProt P17482 171-250, R186Q) (P17482 171-250 R186Q): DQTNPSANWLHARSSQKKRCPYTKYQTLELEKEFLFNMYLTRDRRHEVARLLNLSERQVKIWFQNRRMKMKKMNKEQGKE
# ALX3 [17] = target: ALX3 (Homo sapiens, UniProt O95076 139-225, L168V)
# Chain of ALX3 (Homo sapiens, UniProt O95076 139-225, L168V) (O95076 139-225 L168V): as the sequence (O95076 139-225 N203Q) above, with L30V, Q65N counted along it
# ALX3 [18] = target: ALX3 (Homo sapiens, UniProt O95076 139-225, N203S)
# Chain of ALX3 (Homo sapiens, UniProt O95076 139-225, N203S) (O95076 139-225 N203S): as the sequence (O95076 139-225 N203Q) above, with Q65S counted along it
sequence,measurement,setting,value
CAAGCCCC,binding signal,PAX4 [1],"9.27 upbm affinity estimate (log intensity, higher = more binding, comparable within an allelic series)"
same,binding signal,PAX4 [2],"9.32 upbm affinity estimate (log intensity, higher = more binding, comparable within an allelic series)"
same,binding signal,HOXD13 [3],"9.5 upbm affinity estimate (log intensity, higher = more binding, comparable within an allelic series)"
same,binding signal,PAX4 [4],"9.37 upbm affinity estimate (log intensity, higher = more binding, comparable within an allelic series)"
same,binding signal,HOXD13 [5],"9.54 upbm affinity estimate (log intensity, higher = more binding, comparable within an allelic series)"
same,binding signal,PAX4 [6],"9.26 upbm affinity estimate (log intensity, higher = more binding, comparable within an allelic series)"
same,binding signal,PAX4 [7],"9.29 upbm affinity estimate (log intensity, higher = more binding, comparable within an allelic series)"
same,binding signal,HOXD13 [8],"9.61 upbm affinity estimate (log intensity, higher = more binding, comparable within an allelic series)"
same,binding signal,PAX4 [9],"9.3 upbm affinity estimate (log intensity, higher = more binding, comparable within an allelic series)"
CGACAGCG,binding signal,PAX4 [1],"9.45 upbm affinity estimate (log intensity, higher = more binding, comparable within an allelic series)"
same,binding signal,PAX4 [2],"9.39 upbm affinity estimate (log intensity, higher = more binding, comparable within an allelic series)"
same,binding signal,NKX2-6 [10],"9.49 upbm affinity estimate (log intensity, higher = more binding, comparable within an allelic series)"
same,binding signal,PAX4 [4],"9.48 upbm affinity estimate (log intensity, higher = more binding, comparable within an allelic series)"
same,binding signal,PAX4 [6],"9.36 upbm affinity estimate (log intensity, higher = more binding, comparable within an allelic series)"
same,binding signal,PAX4 [7],"9.33 upbm affinity estimate (log intensity, higher = more binding, comparable within an allelic series)"
same,binding signal,NKX2-6 [11],"9.32 upbm affinity estimate (log intensity, higher = more binding, comparable within an allelic series)"
same,binding signal,PAX4 [9],"9.44 upbm affinity estimate (log intensity, higher = more binding, comparable within an allelic series)"
CCCTAATA,binding signal,PAX4 [1],"11.3 upbm affinity estimate (log intensity, higher = more binding, comparable within an allelic series)"
same,binding signal,PAX4 [2],"11.6 upbm affinity estimate (log intensity, higher = more binding, comparable within an allelic series)"
same,binding signal,HOXB9 [12],"10.3 upbm affinity estimate (log intensity, higher = more binding, comparable within an allelic series)"
same,binding signal,ALX3 [13],"8.25 upbm affinity estimate (log intensity, higher = more binding, comparable within an allelic series)"
same,binding signal,PAX4 [4],"11.2 upbm affinity estimate (log intensity, higher = more binding, comparable within an allelic series)"
same,binding signal,PAX4 [6],"10.2 upbm affinity estimate (log intensity, higher = more binding, comparable within an allelic series)"
same,binding signal,ALX3 [14],"10.9 upbm affinity estimate (log intensity, higher = more binding, comparable within an allelic series)"
same,binding signal,PAX4 [7],"10.5 upbm affinity estimate (log intensity, higher = more binding, comparable within an allelic series)"
same,binding signal,ALX3 [15],"8.97 upbm affinity estimate (log intensity, higher = more binding, comparable within an allelic series)"
same,binding signal,HOXB9 [16],"10.2 upbm affinity estimate (log intensity, higher = more binding, comparable within an allelic series)"
same,binding signal,ALX3 [17],"8.89 upbm affinity estimate (log intensity, higher = more binding, comparable within an allelic series)"
same,binding signal,PAX4 [9],"10.6 upbm affinity estimate (log intensity, higher = more binding, comparable within an allelic series)"
same,binding signal,ALX3 [18],"8.32 upbm affinity estimate (log intensity, higher = more binding, comparable within an allelic series)"
ATTAGCTA,binding signal,PAX4 [1],"11.4 upbm affinity estimate (log intensity, higher = more binding, comparable within an allelic series)"
same,binding signal,PAX4 [2],"11.7 upbm affinity estimate (log intensity, higher = more binding, comparable within an allelic series)"
same,binding signal,PAX4 [4],"11.4 upbm affinity estimate (log intensity, higher = more binding, comparable within an allelic series)"
same,binding signal,PAX4 [6],"10.2 upbm affinity estimate (log intensity, higher = more binding, comparable within an allelic series)"
same,binding signal,PAX4 [7],"10.6 upbm affinity estimate (log intensity, higher = more binding, comparable within an allelic series)"
same,binding signal,PAX4 [9],"10.6 upbm affinity estimate (log intensity, higher = more binding, comparable within an allelic series)"
AGACAGCT,binding signal,PAX4 [1],"9.26 upbm affinity estimate (log intensity, higher = more binding, comparable within an allelic series)"
same,binding signal,PAX4 [2],"9.25 upbm affinity estimate (log intensity, higher = more binding, comparable within an allelic series)"
same,binding signal,PAX4 [4],"9.61 upbm affinity estimate (log intensity, higher = more binding, comparable within an allelic series)"
same,binding signal,PAX4 [6],"9.5 upbm affinity estimate (log intensity, higher = more binding, comparable within an allelic series)"
same,binding signal,PAX4 [7],"9.46 upbm affinity estimate (log intensity, higher = more binding, comparable within an allelic series)"
same,binding signal,PAX4 [9],"9.5 upbm affinity estimate (log intensity, higher = more binding, comparable within an allelic series)"
CTAATCAG,binding signal,PAX4 [1],"11.2 upbm affinity estimate (log intensity, higher = more binding, comparable within an allelic series)"
same,binding signal,PAX4 [2],"11.6 upbm affinity estimate (log intensity, higher = more binding, comparable within an allelic series)"
same,binding signal,PAX4 [4],"11.3 upbm affinity estimate (log intensity, higher = more binding, comparable within an allelic series)"
same,binding signal,PAX4 [6],"10.1 upbm affinity estimate (log intensity, higher = more binding, comparable within an allelic series)"
same,binding signal,PAX4 [7],"10.5 upbm affinity estimate (log intensity, higher = more binding, comparable within an allelic series)"
same,binding signal,PAX4 [9],"10.3 upbm affinity estimate (log intensity, higher = more binding, comparable within an allelic series)"
CCCGCGCG,binding signal,PAX4 [1],"9.26 upbm affinity estimate (log intensity, higher = more binding, comparable within an allelic series)"
same,binding signal,PAX4 [2],"9.11 upbm affinity estimate (log intensity, higher = more binding, comparable within an allelic series)"
same,binding signal,PAX4 [4],"9.18 upbm affinity estimate (log intensity, higher = more binding, comparable within an allelic series)"
same,binding signal,PAX4 [6],"9.01 upbm affinity estimate (log intensity, higher = more binding, comparable within an allelic series)"
same,binding signal,PAX4 [7],"9.06 upbm affinity estimate (log intensity, higher = more binding, comparable within an allelic series)"
same,binding signal,PAX4 [9],"9.19 upbm affinity estimate (log intensity, higher = more binding, comparable within an allelic series)"
GTGAATTA,binding signal,PAX4 [1],"11.6 upbm affinity estimate (log intensity, higher = more binding, comparable within an allelic series)"
same,binding signal,PAX4 [2],"12.2 upbm affinity estimate (log intensity, higher = more binding, comparable within an allelic series)"
same,binding signal,PAX4 [4],"11.5 upbm affinity estimate (log intensity, higher = more binding, comparable within an allelic series)"
same,binding signal,PAX4 [6],"10.5 upbm affinity estimate (log intensity, higher = more binding, comparable within an allelic series)"
same,binding signal,PAX4 [7],"11 upbm affinity estimate (log intensity, higher = more binding, comparable within an allelic series)"
same,binding signal,PAX4 [9],"10.9 upbm affinity estimate (log intensity, higher = more binding, comparable within an allelic series)"
CGTTGGCC,binding signal,PAX4 [1],"9.3 upbm affinity estimate (log intensity, higher = more binding, comparable within an allelic series)"
same,binding signal,PAX4 [2],"9.3 upbm affinity estimate (log intensity, higher = more binding, comparable within an allelic series)"
same,binding signal,PAX4 [4],"9.53 upbm affinity estimate (log intensity, higher = more binding, comparable within an allelic series)"
same,binding signal,PAX4 [6],"9.43 upbm affinity estimate (log intensity, higher = more binding, comparable within an allelic series)"
same,binding signal,PAX4 [7],"9.4 upbm affinity estimate (log intensity, higher = more binding, comparable within an allelic series)"
same,binding signal,PAX4 [9],"9.45 upbm affinity estimate (log intensity, higher = more binding, comparable within an allelic series)"
